Assay results taken from PubChem BioAssay (NCI).
About 83,000 compounds went through this panel and 20% of them were active in at least one assay; those are over-represented in the sample as a whole.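 Note: values are percent growth. 100 is the growth of untreated cells, values between 100 and 0 indicate rising inhibition; between -100 and 0 indicates cell death.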 Active and inactive are the calls of the source. The calls were made as follows: active = growth percent below 10; inactive = the rest.

Tests used:
Experiment in all cases: NCI-60 one-dose screen, 48 h (100 = growth as untreated, 0 = no growth, -100 = all killed)
Settings in all cases: 10 µM
HCT-15 colon = system: HCT-15 colon
HT29 colon = system: HT29 colon
SNB-75 CNS = system: SNB-75 CNS
SNB-19 CNS = system: SNB-19 CNS
U251 CNS = system: U251 CNS
PC-3 prostate = system: PC-3 prostate
SK-MEL-5 melanoma = system: SK-MEL-5 melanoma
UACC-62 melanoma = system: UACC-62 melanoma
LOX IMVI melanoma = system: LOX IMVI melanoma
SK-MEL-28 melanoma = system: SK-MEL-28 melanoma

Measured: growth

CN1C(=O)N(C)C2SC(N/N=C/c3ccccc3F)=NC21 (stereo not given)
inactive: HCT-15 colon 28.2% | HT29 colon 28.2% | SNB-75 CNS 91.1% | SNB-19 CNS 63.4% | U251 CNS 51.2% | PC-3 prostate 81.5% | SK-MEL-5 melanoma 57.9% | UACC-62 melanoma 26.8% | LOX IMVI melanoma 50.2% | SK-MEL-28 melanoma 69.2%

Cc1ccc(C(=O)N/C(=C2/OCCN2C)[P+](c2ccccc2)(c2ccccc2)c2ccccc2)cc1
inactive: HCT-15 colon 110% | HT29 colon 59.7% | SNB-75 CNS 99.9% | SNB-19 CNS 74.1% | U251 CNS 75.5% | PC-3 prostate 62.5% | SK-MEL-5 melanoma 72.2% | UACC-62 melanoma 48.2% | LOX IMVI melanoma 44.8% | SK-MEL-28 melanoma 72.2%

Cc1ccc(-c2cc(-c3cc4ccccc4nc3Cl)[nH]c(=S)n2)cc1
active: SK-MEL-5 melanoma -11%
inactive: HCT-15 colon 30.2% | HT29 colon 43.3% | SNB-75 CNS 66.2% | SNB-19 CNS 71.1% | U251 CNS 71.8% | PC-3 prostate 53.1% | UACC-62 melanoma 21.5% | LOX IMVI melanoma 53.6% | SK-MEL-28 melanoma 47.4%

COc1cnc2c(c1)C(=O)c1c-2n(CCCNC(C)C)c(=O)c2cc(OC)c(OC)cc12
active: LOX IMVI melanoma -88.2%
inactive: HCT-15 colon 34.6% | HT29 colon 10.5% | SNB-75 CNS 70.7% | SNB-19 CNS 25.2% | U251 CNS 30.4% | PC-3 prostate 48.7% | SK-MEL-5 melanoma 47.7% | UACC-62 melanoma 18.7% | SK-MEL-28 melanoma 94%

Cc1cc(C)nc(/N=C(\N)Nc2ccc(S(=O)(=O)Nc3nc(C)cc(C)n3)cc2)n1
inactive: HCT-15 colon 104% | HT29 colon 116% | SNB-75 CNS 78% | SNB-19 CNS 102% | U251 CNS 106% | PC-3 prostate 105% | SK-MEL-5 melanoma 102% | UACC-62 melanoma 100% | LOX IMVI melanoma 98.6% | SK-MEL-28 melanoma 106%

N#Cc1c(NC(=O)c2ccc(C(F)(F)F)cc2)sc2c1CCC(=O)C2
active: HCT-15 colon -66.1% | HT29 colon 8.13% | SNB-75 CNS -44.9% | SNB-19 CNS -42.2% | U251 CNS -66.3% | PC-3 prostate -9.55% | SK-MEL-5 melanoma -97.7% | UACC-62 melanoma -82.7% | LOX IMVI melanoma -86.8% | SK-MEL-28 melanoma -88.2%

O=c1cc(-c2ccccc2)oc2cc(OCCCCNCc3ccccc3)cc(O)c12
inactive: SNB-75 CNS 53.4% | SNB-19 CNS 67.2%
active: HCT-15 colon -86.1% | HT29 colon -55.4% | U251 CNS -64.7% | PC-3 prostate -8.47% | SK-MEL-5 melanoma -99.9% | UACC-62 melanoma -68.7% | LOX IMVI melanoma -99.9% | SK-MEL-28 melanoma -69.7%

N#Cc1ccc(-c2nn(-c3ccc(C(=O)O)cc3)cc2CNc2cc(Cl)cc(Cl)c2)cc1
inactive: HCT-15 colon 25.6% | HT29 colon 39.7% | SNB-75 CNS 78.5% | SNB-19 CNS 55.8% | U251 CNS 32.8% | PC-3 prostate 33.6% | SK-MEL-5 melanoma 23.9% | UACC-62 melanoma 28.5% | SK-MEL-28 melanoma 18.1%
active: LOX IMVI melanoma 7.12%

COc1ccc2ncc(C#Cc3cncc(C(=O)Nc4ccc(CN5CCN(C)CC5)c(C(F)(F)F)c4)c3)n2n1
active: HCT-15 colon -91.3% | HT29 colon -51.8% | SNB-75 CNS -91.1% | SNB-19 CNS -86.2% | U251 CNS -59.8% | PC-3 prostate -59.6% | SK-MEL-5 melanoma -100% | UACC-62 melanoma -79.6% | LOX IMVI melanoma -94.6% | SK-MEL-28 melanoma -91.8%

CN1CCc2c(sc3ncnc(N/N=C/c4cn(-c5ccccc5)nc4-c4ccc(Cl)cc4)c23)C1
active: HCT-15 colon 7.13% | HT29 colon 5.95% | UACC-62 melanoma 9.22% | LOX IMVI melanoma -65.7%
inactive: SNB-75 CNS 74.1% | SNB-19 CNS 34.3% | U251 CNS 18.2% | PC-3 prostate 55.2% | SK-MEL-5 melanoma 30.7% | SK-MEL-28 melanoma 45%

CC(=O)Nc1ccc(-c2cn(-c3cccc(C(=O)Nc4cc(CN5CCOCC5)cc(C(F)(F)F)c4)c3)nn2)cn1
active: HCT-15 colon -86.2% | HT29 colon -11.4% | SNB-75 CNS -78% | SNB-19 CNS -88.5% | U251 CNS -71.9% | PC-3 prostate -69.7% | SK-MEL-5 melanoma -100% | UACC-62 melanoma -98.1% | LOX IMVI melanoma -98.6% | SK-MEL-28 melanoma -99.2%

O=C(NO)c1ccc(CNC(=O)[C@H]2Cc3c([nH]c4ccccc34)[C@H](c3ccc(Cl)cc3)N2)cc1
active: U251 CNS -4.01% | SK-MEL-5 melanoma -70.8% | UACC-62 melanoma -49.8% | LOX IMVI melanoma -88.4% | SK-MEL-28 melanoma 1.81%
inactive: HCT-15 colon 30.5% | HT29 colon 21.5% | SNB-75 CNS 39.6% | SNB-19 CNS 15.5% | PC-3 prostate 21.4%

COc1cc(/C=C/C(=O)c2ccc(C(F)(F)F)cc2)ccc1Oc1nc(Nc2ccc(F)cc2)nc(N(C)C)n1
inactive: HCT-15 colon 70% | HT29 colon 74.1% | SNB-75 CNS 99.7% | SNB-19 CNS 83% | U251 CNS 74.2% | PC-3 prostate 76% | SK-MEL-5 melanoma 61.7% | UACC-62 melanoma 57.7% | LOX IMVI melanoma 46.9% | SK-MEL-28 melanoma 85.9%

COc1ccc(-c2c(N)c(=O)n(C)c3ccccc23)cc1
inactive: HCT-15 colon 49.7% | HT29 colon 59.9% | SNB-75 CNS 75.4% | SNB-19 CNS 62.1% | U251 CNS 47.8% | PC-3 prostate 46.9% | SK-MEL-5 melanoma 57.7% | UACC-62 melanoma 38.1% | LOX IMVI melanoma 45.9% | SK-MEL-28 melanoma 86.5%

CC(C)CCSc1nc(NC2CC2)c(C#N)c(-c2ccc(C(C)C)cc2)n1
inactive: HCT-15 colon 106% | HT29 colon 108% | SNB-75 CNS 111% | SNB-19 CNS 98.6% | U251 CNS 106% | PC-3 prostate 106% | SK-MEL-5 melanoma 102% | UACC-62 melanoma 98.3% | LOX IMVI melanoma 100% | SK-MEL-28 melanoma 110%

O=C(c1ccc(Cl)cc1)C1[C@H](c2ccc(Br)cc2)[C@@H](c2ccccc2)NC12C(=O)Nc1ccccc12 (stereo not given in full)
inactive: SNB-75 CNS 15% | SNB-19 CNS 15.9%
active: HCT-15 colon -2.63% | HT29 colon -52.2% | U251 CNS -6.22% | PC-3 prostate 5.16% | SK-MEL-5 melanoma -23.2% | UACC-62 melanoma -60.6% | LOX IMVI melanoma -100% | SK-MEL-28 melanoma -32.7%

NS(=O)(=O)c1ccc(NC(=O)CSc2ccc(-c3ccccc3)nn2)c(Br)c1
inactive: HCT-15 colon 86.7% | HT29 colon 99.2% | SNB-75 CNS 14.2% | SNB-19 CNS 42.9% | U251 CNS 17.8% | PC-3 prostate 51.9% | SK-MEL-5 melanoma 85.7% | UACC-62 melanoma 59.2% | LOX IMVI melanoma 42.6% | SK-MEL-28 melanoma 94.7%

CN1C(=O)N(C)C2SC(N/N=C/C=C/c3ccccc3)=NC21 (stereo not given)
inactive: HCT-15 colon 37.2% | HT29 colon 73.2% | SNB-75 CNS 89.7% | SNB-19 CNS 72.5% | U251 CNS 79.2% | PC-3 prostate 75.5% | SK-MEL-5 melanoma 57.9% | UACC-62 melanoma 41.7% | LOX IMVI melanoma 68.1% | SK-MEL-28 melanoma 69.5%

CN1CCCN(Cc2ccc(C(=O)Nc3cccc(Nc4ccc5cc(O)ccc5n4)c3)cc2C(F)(F)F)CC1
active: LOX IMVI melanoma -100% | SK-MEL-28 melanoma -67.9%
inactive: HCT-15 colon 14.6% | HT29 colon 27.8% | SNB-75 CNS 32.2% | SNB-19 CNS 81.1% | U251 CNS 33.7% | PC-3 prostate 51.3% | SK-MEL-5 melanoma 32.4% | UACC-62 melanoma 88.1%

COc1ccc(CCN2C(=O)/C(=C/c3csc(C#N)n3)SC2=S)cc1OC
active: HCT-15 colon -45.4% | HT29 colon -48.4% | LOX IMVI melanoma -62.7%
inactive: SNB-75 CNS 71.7% | SNB-19 CNS 80% | U251 CNS 89.8% | PC-3 prostate 71.6% | SK-MEL-5 melanoma 74.2% | UACC-62 melanoma 46.8% | SK-MEL-28 melanoma 18.9%

O=C(O)CCCCCCCCCCN1C(=O)/C(=C/c2cnc(-c3ccc(Cl)cc3)s2)SC1=S
active: U251 CNS -13% | UACC-62 melanoma 0.545% | LOX IMVI melanoma 5.11%
inactive: HCT-15 colon 26.3% | HT29 colon 96.3% | SNB-75 CNS 73.3% | SNB-19 CNS 27.1% | PC-3 prostate 25.4% | SK-MEL-5 melanoma 27.4% | SK-MEL-28 melanoma 40%

COc1cnc2c(c1)C(=O)c1c-2n(CCCNCCO)c(=O)c2cc(OC)c(OC)cc12
inactive: HCT-15 colon 32.3% | HT29 colon 12.1% | SNB-75 CNS 59.6% | SNB-19 CNS 18.7% | U251 CNS 20.8% | PC-3 prostate 43.2% | SK-MEL-5 melanoma 12% | SK-MEL-28 melanoma 70.2%
active: UACC-62 melanoma -2.88% | LOX IMVI melanoma -78%

N#Cc1ccc(-c2nn(-c3ccc(C(=O)O)cc3)cc2CNc2cccc(Br)c2)cc1
inactive: HCT-15 colon 35.5% | HT29 colon 50.7% | SNB-75 CNS 101% | SNB-19 CNS 51.7% | U251 CNS 37% | PC-3 prostate 40.1% | SK-MEL-5 melanoma 24.1% | UACC-62 melanoma 41.8% | LOX IMVI melanoma 13.2% | SK-MEL-28 melanoma 35.6%

CC(=O)NNc1ccc2nnc(-c3ccc(Br)cc3)n2n1
inactive: HCT-15 colon 93.8% | HT29 colon 103% | SNB-75 CNS 121% | SNB-19 CNS 92% | U251 CNS 93.3% | PC-3 prostate 93.6% | SK-MEL-5 melanoma 95.4% | UACC-62 melanoma 87.9% | LOX IMVI melanoma 100% | SK-MEL-28 melanoma 106%

O=c1[nH]c2ccccc2cc1CSc1ccc(Nc2nccc(-c3ccc4c(c3)OCO4)n2)cc1
inactive: HCT-15 colon 84.1% | HT29 colon 74.3% | SNB-75 CNS 105% | SNB-19 CNS 88.7% | U251 CNS 75.8% | PC-3 prostate 88.9% | SK-MEL-5 melanoma 94.5% | UACC-62 melanoma 96.2% | LOX IMVI melanoma 58.7% | SK-MEL-28 melanoma 105%

Cn1cc(-c2cc(N)n3nc(-c4c[nH]c5ccc(Br)cc45)cc3n2)c2cc(Br)cnc21
active: HCT-15 colon -96.3% | HT29 colon -86.3% | SNB-75 CNS -19.6% | SNB-19 CNS -35.9% | U251 CNS -76.5% | PC-3 prostate -44.8% | SK-MEL-5 melanoma -99% | UACC-62 melanoma -75% | LOX IMVI melanoma -94.5% | SK-MEL-28 melanoma -87.1%

Cc1ccn2c(C(=O)c3ccc(Br)cc3)cc(-c3cc(-c4ccc(N(C)C)cc4)c(C#N)c(N)n3)c2c1
inactive: HCT-15 colon 39.7% | HT29 colon 34.6% | SNB-75 CNS 118% | SNB-19 CNS 67.8% | U251 CNS 19.9% | PC-3 prostate 64.4% | SK-MEL-5 melanoma 53.1% | UACC-62 melanoma 76.7% | LOX IMVI melanoma 30.7% | SK-MEL-28 melanoma 51.1%
